Data from PubChem BioAssay (EPA / NIEHS).
“And” between values parts separate entries of the source, which are not always exact repeats. Equal values may be shown once. Where a structure was tested more than once in an assay, its records may differ in their call. The source made the active and inactive calls. How the source made its calls: active means hit-call score of the fitted dose curve at least 0.9, where 1 is the maximum; inactive means score below 0.9.

Key:
[1] = read-out: TIMP metallopeptidase inhibitor 2 (TIMP2), TIMP2 (gene 7077); assay: BSK_KF3CT_TIMP2: BioMAP Diversity Plus: KF3CT Assay for TIMP metallopeptidase inhibitor 2 (TIMP2) Biomarker Activity (AID 2283071); settings: primary human keratinocytes with fibroblasts; actives raise or lower the signal
Procedure, shortened: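 TIMP-2 measured by ELISA at 24 h in human keratinocyte/fibroblast primary co-cultures exposed to chemicals. Both increases and decreases were fitted against DMSO. Parallel cultures were stained with SRB for total protein as an overt-cytotoxicity check.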

[2] = read-out: C-C motif chemokine 2 (Homo sapiens) (UniProt P13500); assay: BSK_KF3CT_MCP1: BioMAP Diversity Plus: KF3CT Assay for Monocyte Chemoattractant Protein 1 (MCP1/CCL2) Biomarker Activity (AID 2283073); settings: primary human keratinocytes with fibroblasts; actives raise or lower the signal
Procedure, shortened: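 Keratinocytes and foreskin fibroblasts were co-cultured, dosed with chemical, and sampled 24 h later. MCP-1 was quantified by ELISA, and the endpoint was analyzed with bidirectional fitting using DMSO as negative control.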

[3] = read-out: Matrix Metallopeptidase 9 (MMP9), MMP9 (gene 4318); assay: BSK_KF3CT_MMP9: BioMAP Diversity Plus: KF3CT Assay for Matrix Metallopeptidase 9 (MMP9) Biomarker Activity (AID 2283074); settings: primary human keratinocytes with fibroblasts; actives raise or lower the signal;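 on AC50: MMP9 protein level quantified by ELISA in the co-culture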
Procedure, shortened: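 ELISA read-out of MMP-9 at 24 h post-dosing in a co-culture of human skin keratinocytes and foreskin fibroblasts. Gain or loss of signal was fitted in both directions against DMSO.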

[4] = read-out: urokinase plasminogen activator (uPA), PLAU (gene 5328); assay: BSK_KF3CT_uPA: BioMAP Diversity Plus: KF3CT Assay for urokinase plasminogen activator (uPA) Biomarker Activity (AID 2283075); settings: primary human keratinocytes with fibroblasts; actives raise or lower the signal
Procedure, shortened: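 Skin co-culture (keratinocytes + foreskin fibroblasts), human primary; 24 h post-dose; uPA by ELISA; gain/loss fit vs DMSO baseline.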

[5] = read-out: CD40, CD40 (gene 958); assay: BSK_LPS_CD40: BioMAP Diversity Plus: LPS Assay for CD40 Biomarker Activity (AID 2283076); settings: primary human HUVEC with PBMC; actives raise or lower the signal
Procedure, shortened: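 CD40 signal, measured by ELISA, is fitted in both directions relative to DMSO vehicle. The system is an LPS-driven human vascular primary co-culture of endothelial cells and PBMC, sampled 24 h after compound addition.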

[6] = read-out: E-selectin (Homo sapiens) (UniProt P16581); assay: BSK_LPS_Eselectin: BioMAP Diversity Plus: LPS Assay for Eselectin Biomarker Activity (AID 2283077); settings: primary human HUVEC with PBMC; actives raise or lower the signal
Procedure, shortened: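 Signal of E-selectin, detected by ELISA, served as the endpoint; cells were umbilical vein endothelium with PBMC, read 24 h after treatment. DMSO defined baseline, and both increases and decreases were fitted.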

[7] = read-out: Interleukin-8 (IL8), CXCL8 (gene 3576); assay: BSK_LPS_IL8: BioMAP Diversity Plus: LPS Assay for Interleukin-8 (IL8) Biomarker Activity (AID 2283078); settings: primary human HUVEC with PBMC; actives raise or lower the signal
Procedure, shortened: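 Endothelial cells and PBMC from human donors are co-cultured, treated with chemicals and LPS, then assayed for IL-8 by ELISA after 24 h. Parallel SRB staining (0.1% SRB after 10% TCA fixation, 560 nm) flags cytotoxicity.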

[8] = BSK_LPS_SRB: Viability Assessment in the BioMAP Diversity Plus: LPS Assay (AID 2283079); settings: primary human HUVEC with PBMC;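 further: total protein by sulforhodamine B absorbance as a cytotoxicity measure; measured one day after compound addition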
Procedure, shortened: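 Overt cytotoxicity was gauged by sulforhodamine B total-protein staining in a primary human vascular endothelial and mononuclear cell co-culture 24 h post-dosing. Activity was fitted in both directions relative to DMSO.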

[9] = read-out: Interleukin-1 alpha (IL1a), IL1A (gene 3552); assay: BSK_LPS_IL1a: BioMAP Diversity Plus: LPS Assay for Interleukin-1 alpha (IL1a) Biomarker Activity (AID 2283080); settings: primary human HUVEC with PBMC; actives raise or lower the signal
Procedure, shortened: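 Measured: IL-1 alpha via ELISA at 24 h in LPS-activated human umbilical vein endothelium–PBMC co-culture. Baseline: DMSO, bidirectional fitting.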

[10] = read-out: Monocyte Chemoattractant Protein-1 (MCP1), CCL2 (gene 6347); assay: BSK_LPS_MCP1: BioMAP Diversity Plus: LPS Assay for Monocyte Chemoattractant Protein-1 (MCP1) Biomarker Activity (AID 2283081); settings: primary human HUVEC with PBMC; actives raise or lower the signal;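 on AC50: secreted MCP-1 protein quantified by ELISA in culture supernatant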
Procedure, shortened: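 LPS-stimulated HUVEC/PBMC co-culture; chemical, 24 h; MCP-1 by ELISA; bidirectional fit vs DMSO; cytotoxicity via SRB (0.1% stain, 10% TCA fix, 560 nm) in parallel wells.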

E-selectin (Homo sapiens), sequence (P16581 whole entry, looked up): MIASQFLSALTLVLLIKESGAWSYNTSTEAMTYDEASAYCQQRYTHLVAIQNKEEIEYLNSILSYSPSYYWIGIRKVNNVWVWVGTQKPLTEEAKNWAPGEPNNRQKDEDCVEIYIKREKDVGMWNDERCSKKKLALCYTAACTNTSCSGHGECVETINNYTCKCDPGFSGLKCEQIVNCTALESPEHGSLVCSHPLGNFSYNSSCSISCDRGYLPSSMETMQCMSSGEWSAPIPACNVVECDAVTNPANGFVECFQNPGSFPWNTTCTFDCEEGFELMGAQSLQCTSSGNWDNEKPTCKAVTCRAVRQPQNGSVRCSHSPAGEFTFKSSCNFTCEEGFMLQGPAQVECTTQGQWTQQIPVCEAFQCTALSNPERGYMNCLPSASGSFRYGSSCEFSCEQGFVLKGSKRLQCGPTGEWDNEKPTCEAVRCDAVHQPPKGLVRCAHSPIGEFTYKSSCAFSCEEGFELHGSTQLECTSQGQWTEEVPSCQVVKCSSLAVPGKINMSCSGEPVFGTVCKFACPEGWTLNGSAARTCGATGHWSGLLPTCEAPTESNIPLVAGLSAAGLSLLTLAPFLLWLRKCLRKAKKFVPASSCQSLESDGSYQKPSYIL

Row | SMILES | outcome [1] | outcome [2] | AC50 [3] | outcome [3] | outcome [4] | outcome [5] | outcome [6] | outcome [7] | AC50 [8] | outcome [8] | AC50 [9] | outcome [9] | outcome [10] | AC50 [5] | AC50 [7] | AC50 [10] | AC50 [1] | AC50 [4] | AC50 [6] | AC50 [2]
1 | CNS(=O)(=O)C(F)(F)C(F)(F)C(F)(F)C(F)(F)C(F)(F)C(F)(F)C(F)(F)C(F)(F)F | inactive | inactive | 20.4 µM (active) | inactive | inactive | inactive | inactive | inactive | 22.5 µM (active) | inactive | 5.38 µM (active) | inactive | inactive | – | – | – | – | – | – | –
2 | CCN(CC)c1ccc(C=O)cc1 | inactive | inactive | – | inactive | inactive | inactive | inactive | inactive | – | inactive | – | inactive | inactive | – | – | – | – | – | – | –
3 | Cc1cnccn1 | inactive | inactive | – | inactive | inactive | inactive | inactive | inactive | – | inactive | – | inactive | inactive | – | – | – | – | – | – | –
4 | OC(O)C(F)(F)C(F)(F)F | inactive | inactive | – | inactive | inactive | inactive | inactive | inactive | – | inactive | – | inactive | inactive | – | – | – | – | – | – | –
5 | CCN(CC)c1ccc(N=Nc2ccccc2)cc1 | inactive | inactive | 9.24 µM (active) | – | inactive | – | inactive | – | 29.6 µM (active) | – | 34.4 µM (active) | – | – | 28.6 µM (active) | 20 µM (active) | 31.9 µM (active) | – | – | – | –
6 | O=S(=O)(Cl)C(F)(F)C(F)(F)C(F)(F)C(F)(F)C(F)(F)C(F)(F)C(F)(F)C(F)(F)F | inactive | inactive | 30 µM (active) and 51.1 µM (active) | – | inactive | inactive | inactive | – | – | inactive | – | inactive | inactive | – | 30 µM (active) | – | – | – | – | –
7 | FC(F)(F)C(F)(F)C(F)(F)C(F)(F)C(F)(F)C(F)(F)CC[Si](Cl)(Cl)Cl | inactive | inactive | – | inactive | inactive | inactive | inactive | inactive | – | inactive | – | inactive | inactive | – | – | 0.219 µM (active) | – | – | – | –
8 | OCC(O)CC(F)(F)C(F)(F)C(F)(F)C(F)(F)F (stereo not drawn) | inactive | inactive | – | inactive | inactive | inactive | inactive | inactive | – | inactive | – | inactive | inactive | – | – | – | – | – | – | –
9 | CC(C)(C)c1cc(CCC(=O)NCCCCCCNC(=O)CCc2cc(C(C)(C)C)c(O)c(C(C)(C)C)c2)cc(C(C)(C)C)c1O | inactive | inactive | – | inactive | inactive | inactive | inactive | inactive | – | inactive | – | inactive | inactive | – | – | – | – | – | – | –
10 | OCC(O)CC(F)(F)C(F)(F)C(F)(F)C(F)(F)C(F)(F)C(F)(F)C(F)(F)C(F)(F)F (stereo not drawn) | inactive | inactive | – | inactive | inactive | inactive | inactive | inactive | – | inactive | – | inactive | inactive | – | – | – | – | – | – | –
11 | CCOC(C=C(C)CCC=C(C)C)OCC | – | – | 20 µM (active) | – | – | – | – | inactive | 31.9 µM (active) | – | 32.9 µM (active) | – | – | 30 µM (active) | – | 20 µM (active) | 31.2 µM (active) | 3.97 µM (active) | 35 µM (active) | –
12 | NC(=O)C(F)(F)C(F)(F)C(F)(F)F | inactive | inactive | – | inactive | inactive | inactive | inactive | inactive | – | inactive | – | inactive | inactive | – | – | – | – | – | – | –
13 | O=C1C=CC(=O)N1c1ccc(Cc2ccc(N3C(=O)C=CC3=O)cc2)cc1 | – | – | 5.44 µM (active) | – | – | – | – | – | 14.6 µM (active) | – | 8.38 µM (active) | – | – | 10.4 µM (active) | 20 µM (active) | 14.9 µM (active) | 2.2 µM (active) | 5.55 µM (active) | 12.4 µM (active) | 1.99 µM (active)
14 | C=CC(=O)OCC(F)(F)C(F)(F)C(F)(F)COC(=O)C=C | – | – | 24 µM (active) and 20.9 µM (active) | – | – | – | – | – | 48.6 µM (active) and 47.4 µM (active) | – | 15.5 µM (active) and 12.1 µM (active) | – | – | 8.33 µM (active) and 8.66 µM (active) | 15.9 µM (active) and 14.8 µM (active) | 18.8 µM (active) and 16.1 µM (active) | 30 µM (active) | 21.1 µM (active) and 25.7 µM (active) | 16.1 µM (active) and 13.1 µM (active) | 22.3 µM (active) and 12.7 µM (active)
15 | CCN(CC)c1ccc2c(c1)Oc1cc(N(CC)CC)ccc1C21OC(=O)c2ccccc21 | inactive | inactive | – | inactive | inactive | inactive | inactive | – | – | inactive | – | inactive | inactive | – | 6.55 µM (active) | – | – | – | – | –
16 | NC(=O)C(F)(F)C(F)(F)C(F)(F)C(F)(F)C(F)(F)C(F)(F)C(F)(F)F | inactive | inactive | – | inactive | inactive | inactive | inactive | inactive | – | inactive | – | inactive | inactive | – | – | – | – | – | – | –
17 | CN(C(=O)C(F)(F)C(F)(F)C(F)(F)F)[Si](C)(C)C | inactive | inactive | – | inactive | inactive | inactive | inactive | inactive | – | inactive | – | inactive | inactive | – | – | – | – | – | – | –
